APP transl inh: inhibitors of APP translation via 5'UTR reporter, primary screen, APP 5'UTR luciferase, SH-SY5Y cells; inhibition, % at 2 µM; SH-SY5Y APP 5'UTR-luciferase reporter, luminescence; 190,000 tested, 0.82% active; AID 1285, 2008;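 active = inhibition above a set limit, derived from the sample mean plus 3 SD, cut at about 45% in these data; inconclusive = one replicate passes the limit while the other fails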
KLF5 inhibitor: KLF5 expression inhibitors, primary screen, DLD-1 cells, luminescence; inhibition, % at 5 µM; DLD-1 KLF5 promoter-luciferase reporter; 290,000 tested, 0.23% active;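 active = inhibition above a per-plate limit of that plate's mean compound inhibition plus 3 SD, cut at about 60% in these data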;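 also: higher means less KLF5 promoter-driven luciferase light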
Ba/F3 V617F tox: reduced viability of JAK2V617F-dependent Ba/F3 cells, primary screen, JAK2V617F inhibitor project, cell-based, Ba/F3 EpoR-JAK2V617F, luminescence; ATP luminescence; inhibition, % at 5.6 µM; 220,000 tested, 1.1% active; AID 1446, 2008;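 active = inhibition above the campaign mean plus 3 SD over all tested compounds, cut at about 24% in these data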;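 also: cytokine-independent growth of Ba/F3 cells driven by EpoR plus mutant JAK2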
aSyn 5UTR inh: MLPCN primary screen, SNCA 5' untranslated region | alpha-synuclein 5'UTR reporter, inhibitor activity | inhibition, % (tested at 7.5 µM) | 300,000 tested, 0.82% active; in the data active = inhibition above about 60%; inconclusive = no clear call, values can overlap the other calls;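 also: H4 neuroglioblastoma cells stably carrying SNCA 5'UTR luciferase fusion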
BaF3 parental: parental Ba/F3 cell viability inhibition, counter-screen for JAK2V617F inhibitor project, murine pro-B, CellTiter-Glo luminescence. inhibition, % at 5.6 µM. 220,000 tested, 1.1% active. CellTiter-Glo ATP luminescence. AID 1486, 2009;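 active = inhibition above a per-campaign cutoff, the mean inhibition of all tested compounds plus 3 SD, cut at about 27% in these data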
IEC-6 cytotox: cytotoxicity in IEC-6 intestinal epithelial cells, primary screen, cytotoxicity control for KLF5 inhibitor project, cell-based, luminescence; IEC-6 cytotoxicity, luminescence viability; inhibition, % at 5 µM; 290,000 tested, 0.78% active; AID 1825, 2009; in the data active = inhibition above about 22%
Numbers stand for hits; - = inactive; ? = inconclusive; . = not tested or not shown; ! = not confirmed by another sample. An excerpt weighted towards active compounds, which were near 2.2% of everything screened.

SMILES	APP transl inh	KLF5 inhibitor	Ba/F3 V617F tox	aSyn 5UTR inh	BaF3 parental	IEC-6 cytotox
CC1=NNC(=O)/C1=C\c1cn(-c2ccccc2)nc1-c1ccc(Cl)cc1	-	-	-	98	-	-
CN(C)CCCN(Cc1cc2cc3c(cc2[nH]c1=O)OCO3)C(=S)Nc1cccc(Cl)c1	-	-	35.6	-	46.5	-
COc1ccc(-n2nnnc2SCC(=O)c2cccc(OC)c2)cc1	-	-	-	-	-	-
Nc1ccc(C(=O)N/N=C/c2cn(Cc3ccc(F)cc3)c3ccccc23)cc1	.	-	.	64	.	-
CCc1nnc(NC(=O)c2cccc(C(=O)Nc3nnc(CC)s3)n2)s1	85	-	-	66	-	93
CCOCC(=O)Nc1cccc(C(=O)OCC)c1	-	-	-	-	98	-
c1c2c(cc3sc(N4CCOCC4)nc13)OCCO2	-	-	-	94	-	-
COc1ccc(-c2cc(=O)c3ccccc3[nH]2)cc1	-	-	-	-	-	-
O=C(C[n+]1cc(-c2ccccc2)n2c1CCCCC2)c1ccc(Cl)cc1	-	-	53	-	56	-
Cc1oc(C(=O)Nc2ccc(O)cc2)cc1COc1ccccc1	-	-	-	.	37	-
O=C(Nc1cccc(C(=O)Nc2ccc(Cl)cn2)c1)c1ccccc1	.	-	.	-	.	-
COc1ccc(/C=N/NC(=O)NC23CC4CC(CC(C4)C2)C3)c(OC)c1	.	-	.	-	.	-
CC1CCC(C(C)C)C(OC(=O)C[n+]2cc(-c3ccc(Cl)cc3)n3c2CCCCC3)C1 (stereo not given)	-	-	101	-	73	-
CC(=O)c1sc(Nc2nc(C)cc(C)n2)nc1C	82.7	-	-	-	-	-
CCCCCn1c(N)c(C#N)c2nc3ccccc3nc21	-	-	-	-	-	-
CC1=CC(C)(C)Nc2ccc(OC(=O)C(C)N3C(=O)c4ccccc4C3=O)cc21 (stereo not given)	-	-	-	-	80.3	-
CCOc1cccc(/C=N/NC(=S)Nc2cc(S(=O)(=O)N3CCOCC3)ccc2N2CCOCC2)c1O	54	-	-	81	-	-
COc1cccc(C(=O)Nc2nc3ccccc3s2)c1	.	-	.	-	.	-
CC(C)c1ccc(NC(=O)C(c2ccc3c(c2)OCO3)N2CCN(C(=O)c3ccco3)CC2)cc1 (stereo not given)	-	-	-	-	-	-
CCOc1ccc(N/C(SCc2cccc([N+](=O)[O-])c2)=C(/C#N)C(N)=O)cc1	-	-	-	-	-	-
Cc1c(NC(=O)COC(=O)C(c2ccc(Cl)cc2)C(C)C)c(=O)n(-c2ccccc2)n1C (stereo not given)	.	-	-	-	96.9	-
Oc1c(CN2CCc3ccccc3C2)cc(Cl)c2cccnc12	-	-	-	91	-	-
CCOc1nc2cnccc2n(CC(=O)Nc2c(C)cccc2CC)c1=O	.	-	.	-	.	-
N#CCCSc1ccccc1NC(=O)c1cc(=O)c2ccccc2o1	.	-	.	-	.	-
N#CC(C#N)=CNc1cccnc1	.	-	-	-	-	-
SMILES	APP transl inh	KLF5 inhibitor	Ba/F3 V617F tox	aSyn 5UTR inh	BaF3 parental	IEC-6 cytotox
Oc1c(CN2CCCC(C(F)(F)F)C2)cc(Cl)c2ccccc12 (stereo not given)	.	-	.	-	.	-
Cc1ccc(N(C)S(=O)(=O)c2c[nH]c3ccc([N+](=O)[O-])cc23)cc1	.	-	.	-	.	-
COc1cccc(NC(=O)CC2C(=O)NC3CCCCC3N2C(=O)c2ccccc2)c1 (stereo not given)	.	-	.	-	.	-
Cc1cc(=O)[nH]c(SCC(=O)/C=C2\N(C)c3ccccc3C2(C)C)n1	-	-	67	-	62	-
CCCn1c(-c2ccc(OC)cc2)nc2ccccc21	-	-	40	-	52	-
COc1ccc(N2CC(C(=O)N/N=C/c3ccc(C)cc3)CC2=O)cc1 (stereo not given)	83	-	-	-	-	-
CCC1CCCCN1CC(=O)c1c(C)[nH]c2ccc(OC)cc12 (stereo not given)	.	-	-	-	-	-
CC(NC(=O)CSc1ncccn1)c1ccc(Cl)cc1Cl (stereo not given)	-	-	-	-	-	-
Nc1ccc(C(=O)N/N=C/c2cn(Cc3ccccc3)c3ccccc23)cc1	.	-	.	-	.	-
COc1ccc(NC(=O)COC(=O)CCCC2=NS(=O)(=O)c3ccccc3N2)cc1	.	-	.	-	.	-
CN(CC1COc2ccccc2O1)C(=S)Nc1ccccc1 (stereo not given)	-	-	-	-	27.5	-
CCCC(=O)Nc1ccc(C(=O)NNC(=O)COc2ccc(Br)c(C)c2)cc1	50	-	-	-	-	-
COc1ccc(C(=O)/C=C/C(=O)N(CC(=O)NC2CCCCC2)Cc2ccc(F)cc2)c(O)c1	78	-	-	72	-	-
CCC(C(=O)NC1CCCC1)N(C(=O)Cn1nnc(-c2ccc(C)o2)n1)c1cccc(OC)c1 (stereo not given)	.	-	.	-	.	-
O=C(CCN1C(=O)/C(=C/c2ccc3c(c2)OCO3)SC1=S)Nc1ccc(C(=O)O)cc1	.	-	.	-	.	-
O=C(NC1CCCCCC1)c1ccc(CS(=O)Cc2cccc(Cl)c2)o1 (stereo not given)	.	-	.	-	.	-
Cc1ccc(/C=C/S(=O)(=O)NCC(=O)OCC(=O)NCc2ccccc2)cc1	.	-	.	-	.	-
COc1cc(C=O)ccc1OCC(=O)Nc1ccc2c(c1)OCO2	.	-	.	-	.	-
Cc1ccc(Cl)cc1N1CCN(S(=O)(=O)c2cn(C)cn2)CC1	.	-	.	-	.	-
CCOC(=O)c1ccc(NC(=O)CSC(=S)N2CCOCC2)cc1	-	-	-	-	-	-
O=C(CC1C(=O)NCCN1Cc1ccccc1C(F)(F)F)NC1CCC1 (stereo not given)	.	-	.	-	.	-
CCN1CCN(Cc2ccc(NC(=O)c3ccc(C)c(NC(=O)N4CCNC4=O)c3)cc2C(F)(F)F)CC1	.	-	.	66.3!	.	-
O=[N+]([O-])c1cccc(-c2nnc(C3CC3)o2)c1	.	-	-	-	35	-
CN1C2C=C3C(C#N)=C(N)C(C#N)(C#N)[C@H](c4c(F)cccc4F)[C@H]3C1CC2 (stereo not given in full)	47	-	-	-	-	-
COc1ccc(C2=NCN(c3ccc(C)cc3)C(=S)N2)cc1	-	-	-	-	-	-
SMILES	APP transl inh	KLF5 inhibitor	Ba/F3 V617F tox	aSyn 5UTR inh	BaF3 parental	IEC-6 cytotox
Cc1ccccc1NC(=O)c1cccc(NC(=O)c2ccco2)c1	.	-	.	-	.	-
NS(=O)(=O)c1ccc2nc(NC(=O)c3ccncc3)sc2c1	-	-	-	-	-	-
Oc1ccccc1C(Nc1nccs1)c1ccc2cccnc2c1O (stereo not given)	.	-	-	76.9	-	-
c1csc(C2Nc3cccc4cccc(c34)N2)c1	-	-	-	-	32.9	-
CCC1S/C(=C(\C#N)C(=O)NCc2ccco2)N(c2ccc(F)cc2)C1=O (stereo not given)	-	-	-	-	32.8	-
O=C(OCC1OC2C(Oc3nc(=O)ccn32)C1O)c1ccccc1 (stereo not given)	-	-	-	-	-	-

Compound activity as filed in PubChem BioAssay.
